{
  "source": "PubChem BioAssay (NCATS)",
  "note": "Inconclusive results are not listed. Values without a mark were called inactive. Calls come from the whole dose curve; as a rule, active = well fitted cell-killing curve with a large enough effect; inconclusive = small, poorly fitted or top-dose-only effect, or effect the other way; inactive = flat fitted curve, though single readings scatter. % is set by controls: 0 for no effect and ±100 for the full control effect.",
  "data": [
    {"tested_on": "PA-1", "assay": "Primary qHTS to identify gynecologic anti-cancer compounds using libraries of approved drugs and bioactive compounds (AID 1345084); note: nearly all actives have a fitted effect of over 55% in size", "settings": "Gynecologic cancer cell panel viability, ATPlite luminescence, 48 h; series mostly up to 57.5 µM; activity change, negative = cytotoxicity: at the top concentration", "outline": "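ATP-based viability (ATPlite), 1,000 cells/well, 16 h pre-incubation, 48 h compound at 37 C, 5% CO2, 15 min RT before read.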", "values": [
      {"smiles": "COC(=O)C1=CO[C@@H](O[C@@H]2O[C@H](CO[C@@H]3O[C@H](CO)[C@@H](O)[C@H](O)[C@H]3O)[C@@H](O)[C@H](O)[C@H]2O)[C@@H]2C(CO)=CC[C@H]12", "activity change, negative = cytotoxicity": "9.2% [at 25.3 µM]"},
      {"smiles": "CSCC1OC(n2cnc3c(=O)[nH]cnc32)C(O)C1O", "note": "(centres undefined)", "activity change, negative = cytotoxicity": "7.25%"},
      {"smiles": "COc1cc(C)c(C(=O)OC2C(C)OC(OC3CCC(C)C4C3C=C(C)C3/C(C)=C\\CC/C(C)=C/C5(C)C=C(C(=O)O)C(C)CC56OC(=O)/C(=C(\\O)C34C)C6=O)C(O)C2O)c(OC)c1", "note": "(centres undefined)", "activity change, negative = cytotoxicity": "-4.04% [at 11.6 µM]"},
      {"smiles": "OC[C@H]1O[C@@H](OCc2ccccc2)[C@H](O[C@@H]2OC[C@@H](O)[C@H](O)[C@H]2O)[C@@H](O)[C@@H]1O", "activity change, negative = cytotoxicity": "11.5% [at 25.3 µM]"},
      {"smiles": "Nc1ccc(-n2nc(C(F)(F)F)cc2C(F)(F)F)cc1", "activity change, negative = cytotoxicity": "4.86%"},
      {"smiles": "Oc1ccc(CC2NCCc3cc(O)c(O)cc32)cc1", "note": "(centres undefined)", "activity change, negative = cytotoxicity": "9.8%"},
      {"smiles": "NCCCCN(Cc1nc2ccccc2[nH]1)[C@H]1CCCc2cccnc21", "activity change, negative = cytotoxicity": "-5.59% [at 25.3 µM]"},
      {"smiles": "C/C(=C\\C1CCC(C)C2CCC3(C)OC123)C(=O)O", "note": "(centres undefined)", "activity change, negative = cytotoxicity": "3.37%"},
      {"smiles": "CC1=C2C3OC(=O)C(C)C3(O)CCC2(C)CCC1", "note": "(centres undefined)", "activity change, negative = cytotoxicity": "4.61%"},
      {"smiles": "O=C(N[C@H](Cc1ccccc1)C(=O)O)c1sc2cc(F)ccc2c1Cl", "activity change, negative = cytotoxicity": "5.33%"},
      {"smiles": "CC(=O)c1ccc(O[C@@H]2O[C@H](CO[C@@H]3OC[C@@H](O)[C@H](O)[C@H]3O)[C@@H](O)[C@H](O)[C@H]2O)cc1", "activity change, negative = cytotoxicity": "17.5% [at 25.3 µM]"},
      {"smiles": "C=C1C[C@H](O)[C@@H](O)[C@@]2(C)C1[C@@H](O)[C@H]1OC(=O)C3[C@@H](C)[C@@H](O)[C@H](O)C2[C@]31C", "note": "(some centres undefined)", "activity change, negative = cytotoxicity": "-0.0718% [at 38.5 µM]"},
      {"smiles": "CCCC/C=C\\CCCCCc1cc(=O)c2ccccc2n1C", "activity change, negative = cytotoxicity": "0.157% [at 38.5 µM]"},
      {"smiles": "Cn1cc(Nc2cnccc2C(=O)O)c2cccnc21", "activity change, negative = cytotoxicity": "1.8%"},
      {"smiles": "C[C@H]1[C@H](C)C[C@@H](C(=O)O)C2CC[C@]3(C)C(=CC[C@@H]4[C@@]5(C)CC[C@H](O)C(C)(C)[C@@H]5CC[C@]43C)[C@@H]21", "note": "(some centres undefined)", "activity change, negative = cytotoxicity": "1.68%"},
      {"smiles": "C=CC(C)(O)CC/C=C(\\C)C(=O)O[C@@H]1[C@@H](O)[C@H](OC(C)(C=C)CC/C=C(\\C)C(=O)O)O[C@H](CO)[C@H]1OC(=O)/C(C)=C/CCC(C)(O)C=C", "note": "(some centres undefined)", "activity change, negative = cytotoxicity": "5.52% [at 25.3 µM]"},
      {"smiles": "CC1(C)CC[C@]2(C(=O)O[C@@H]3O[C@H](CO)[C@@H](O)[C@H](O)[C@H]3O)CC[C@]3(C)C(=CCC4[C@@]5(C)CC[C@H](O[C@@H]6O[C@H](C(=O)O)[C@@H](O)[C@H](O)[C@H]6OC6OC(CO)C(O)C(O)C6O)C(C)(C)C5CC[C@]43C)[C@@H]2C1", "note": "(some centres undefined)", "activity change, negative = cytotoxicity": "17.8% [at 11.6 µM]"},
      {"smiles": "COc1cccc(C)c1C(=O)O[C@@H]1C[C@H](O[C@H]2[C@H](O)C[C@H](O[C@@H]3CCC[C@H]4[C@H]3C=C[C@@H]3CCCC/C=C/[C@H]5C=C(C(=O)O)[C@@H](C)C[C@@]56OC(=O)C(=C6O)OC(=O)[C@@]34C)O[C@@H]2C)O[C@H](C)[C@H]1O", "activity change, negative = cytotoxicity": "9.36% [at 11.6 µM]"},
      {"smiles": "CC(C)CC(=O)OC[C@@]1(O)C[C@@]23CC[C@H]4[C@@](C)(CCC[C@@]4(C)C(=O)O)[C@@H]2CC[C@@H]1C3", "activity change, negative = cytotoxicity": "5.72% [at 25.3 µM]"},
      {"smiles": "C=C[C@H]1[C@H](O[C@@H]2O[C@H](CO)[C@@H](O)[C@H](O)[C@H]2O)OC=C(C(=O)OC)[C@H]1CC=O", "activity change, negative = cytotoxicity": "8.49% [at 38.5 µM]"},
      {"smiles": "C=C1C(=O)OC2CC(COC(=O)C(C)C)=C(C(C)CCCOC(C)=O)[C@@H](OC(C)=O)C12", "note": "(some centres undefined)", "activity change, negative = cytotoxicity": "-1.83% [at 25.3 µM]"},
      {"smiles": "CC1=C2C(=O)C=C(CO[C@@H]3O[C@H](CO)[C@@H](O)[C@H](O)[C@H]3O)[C@@H]2[C@H]2OC(=O)[C@H](C)[C@@H]2[C@@H](O)C1", "activity change, negative = cytotoxicity": "-1.98% [at 25.3 µM]"},
      {"smiles": "C=C1C(=O)O[C@@H]2CC(C)=C([C@@H](C)CCCOC(C)=O)[C@@H](O)[C@H]12", "activity change, negative = cytotoxicity": "8.15% [at 38.5 µM]"},
      {"smiles": "CC1=COC(OC2OC(CO)C(O)C(O)C2O)C2C(CO)CC(OC(=O)/C=C/c3ccc(O)cc3)C12", "note": "(centres undefined)", "activity change, negative = cytotoxicity": "-8.67% [at 25.3 µM]"},
      {"smiles": "COc1cccc(OC)c1-c1ccc(C[C@H](NC(=O)c2c(Cl)cccc2Cl)C(=O)O)cc1", "activity change, negative = cytotoxicity": "-5.22%"},
      {"smiles": "C/C=C/C(=O)OC1/C=C/C(O)C(OC(C)=O)CCC(=O)OC1C", "note": "(centres undefined)", "activity change, negative = cytotoxicity": "4.21% [at 38.5 µM]"},
      {"smiles": "CC1(C)[C@H]2C[C@H](C/C=C\\CCCC(=O)O)[C@@H](NC(=O)c3csc4ccc(O)cc34)[C@@H]1C2", "activity change, negative = cytotoxicity": "-0.0009%"},
      {"smiles": "CC(=O)/C=C/C1C(C)CC(O[C@@H]2O[C@H](CO)[C@@H](O)[C@H](O)[C@H]2O)CC1(C)C", "note": "(some centres undefined)", "activity change, negative = cytotoxicity": "16% [at 38.5 µM]"},
      {"smiles": "COC(=O)c1ccccc1O[C@@H]1O[C@H](CO[C@@H]2OC[C@@H](O)[C@H](O)[C@H]2O)[C@@H](O)[C@H](O)[C@H]1O", "activity change, negative = cytotoxicity": "-0.522% [at 25.3 µM]"}
    ]}
  ]
}
